Hits are enriched below; roughly 2.7% of the tested compounds scored in any of these assays.
H9c2 TAG inh: inhibitors of triacylglycerol accumulation, primary screen, cell-based, uHTS, fluorescence, H9c2; AID 651582, 2012; inhibition, % at 12.5 µM; H9c2 cells, Nile Red lipid (TAG) fluorescence; cells loaded with 200 µM oleic acid; hit rate 0.66% among 230,000;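 active = pattern-corrected inhibition of lipid staining of at least 50% with the nuclear-stain viability signal not falling by more than 50%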;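 also: 0% = DMSO wells and 100% = triacsin C control wells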
aDG glyco up: activators of alpha-DG glycosylation, primary screen, uHTS, Pro5-aDG cells, AlphaScreen. alpha-DG glycosylation AlphaScreen (IIH6); 0% Pro5, 100% B10-LARGE cell signal. activation, % at 10 µM. hit rate 0.22% among 360,000. AID 624168, 2012;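 active = activation of at least 8% versus controls, or a plate z-score of at least 8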;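 also: Pro5 are CHO cells carrying HIG-tagged alpha-DG that lacks glycosylation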
NadD inh: inhibitors of S. aureus NadD, primary screen, biochemical, colorimetric, uHTS; purified NadD enzyme, colorimetric absorbance read-out; inhibition, % at 20 µM; hit rate 0.78% among 360,000; Nicotinate-nucleotide adenylyltransferase NadD (Staphylococcus aureus N315); AID 602399, 2012; in the data active = inhibition above about 26%
MPTP inh: mitochondrial permeability transition pore inhibitors, primary screen, biochemical, isolated mouse mitochondria, absorbance | Ca2+ swelling absorbance, 30 min | inhibition, % at 10 µM | hit rate 1.4% among 360,000 | AID 602449, 2012;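 active = inhibition of 50% or more, scaled per plate between neutral and stimulator controls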;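 also: 0% = DMSO wells given calcium and 100% = 1 mM EGTA wells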
MPTP counter: fluorescence retest of MPTP screen hits in isolated mitochondria, single concentration; shares compounds with MPTP inh; membrane potential, Rhodamine 123 fluorescence; inhibition, % at 10 µM; hit rate 78% among 5,000; AID 624504, 2012; in the data active = inhibition above about 22%;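 also: 0% = DMSO vehicle and 100% = positive control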
MPTP abs DR: mitochondrial permeability transition pore inhibitors, dose response, biochemical, absorbance, uHTS hits | hit rate 58% among 780 | shares compounds with MPTP inh | isolated mitochondria swelling | IC50, µM | AID 651561, 2012; in the data active = IC50 below about 20 µM
MPTP cs DR: fluorescent counter-screen in isolated mitochondria, dose response, counter-screen for MPTP inhibitor project, biochemical, fluorescence, uHTS hits. IC50, µM. shares compounds with MPTP inh. isolated mitochondria counterscreen, fluorescence read-out. hit rate 49% among 780. AID 651564, 2012; in the data active = IC50 below about 80 µM
An asterisk follows results filed as active; i = inactive; x = no result shown.

SMILES	H9c2 TAG inh	aDG glyco up	NadD inh	MPTP inh	MPTP counter	others
O=C(COc1ccc2c(-c3ccccc3)cc(=O)oc2c1)NCc1ccccn1	x	0	-4	-1	x
Cc1cccc(Oc2cc(NC(=O)c3ccccc3)cc([N+](=O)[O-])c2)c1	7	1	-2	68*	81*
O=C(COC(=O)Cc1cccs1)NCc1ccc(F)cc1	-1	0	1	1	x
CCN1CCN(Cc2ccc(NC(=O)c3cc(NC(=O)c4ccno4)cc(OC)c3)cc2C(F)(F)F)CC1	24	0	-3	1	x
c1ccc(COc2ccc(OCCCCN3CCCCC3)cc2)cc1	31	3	0	74*	-1	MPTP abs DR=6.7*;MPTP cs DR=19*
COC(=O)c1oc2ccc(Br)cc2c1NC(=O)CCN1CCOCC1	x	0	-3	0	x
CCC1Nc2ncnc(N3CCN(c4ccccc4)CC3)c2N(Cc2ccc(Br)cc2)C1=O (configuration not stated)	x	0	10	2	x
Fc1c(F)c(C(F)(F)F)c(F)c(F)c1N/N=C\c1cccs1	x	0	-8	87*	70*
CC(=O)CSc1nc2nccnc2[nH]1	-21	0	-1	-1	x
CCCOc1ccc(C(=O)NC(=S)NNC(=O)c2c(-c3ccccc3)noc2C)cc1	5	1	1	69*	9
Cc1ccc(OCCN2CCN(c3ncnc4sc(C)c(C)c34)CC2)cc1	x	3	0	97*	90*
O=C1c2ccccc2C(=O)N1c1ccc(Cc2ccncc2)cc1	3	0	11	54*	16	MPTP abs DR=i;MPTP cs DR=27*
O=S(=O)(c1ccccc1)N1CCN(c2cc(-c3ccccc3)nc3ncnn23)CC1	x	1	18	82*	78*
CC(=O)CCS(=O)(=O)c1ccc(Oc2ccc(S(=O)(=O)CCC(C)=O)cc2)cc1	x	0	-2	58*	16	MPTP abs DR=i;MPTP cs DR=59*
CN(C)c1ccc(NC(=O)Nc2csc3ccccc23)cc1	1	0	-5	52*	54*
CCCCCC[n+]1ccccc1/C=C/c1ccc(N(C)C)cc1	-134	1	-1	58*	103*
N#C/C(=C(/O)CCl)c1nc(-c2ccccc2)cs1	16	0	5	37	x
O=C(CCc1ccc(Oc2cc([N+](=O)[O-])cc([N+](=O)[O-])c2)cc1)Nc1cccc(Cl)c1	x	2	0	97*	78*
COc1ccc(CNC(=O)Nc2ccc([N+](=O)[O-])cc2)cc1	-25	0	-6	99*	82*
CC(=O)NC(c1ccccc1)c1nc(-c2cnc3ccccc3c2)cs1 (configuration not stated)	6	0	-7	0	x
COc1ccccc1OCCSc1nc2ccccc2n1CC(=O)O	-5	0	-1	-2	x
COc1ccc(-c2nn(-c3ccccc3)cc2/C=C2/SC(=S)N(CCC(=O)O)C2=O)cc1	x	0	25	4	x
CCO[C@H]1OC(C(=O)NCc2nc3ccccc3[nH]2)=C[C@@H](c2cn(C(C)=O)c3ccccc23)[C@@H]1CCCO	x	0	5	-3	x
CCN(CC)C(=O)c1ccc(COc2ccc(Cl)c(C)c2)o1	-11	0	-6	91*	85*
COC(=O)c1ccc(C2N=C(c3cccs3)CC(c3ccccc3O)N2)cc1 (configuration not stated)	17	0	-4	52*	88*
OCCNCc1cc(Br)ccc1OCc1ccc(Cl)cc1Cl	16	3	-11	82*	20*
O=C(CC1(CC(=O)N2CCOCC2)CCCC1)Nc1ccccc1	16	0	-1	1	x
Cc1cc(/C=C(/C#N)c2nc3ccccc3[nH]2)c(C)n1-c1cc(C(=O)O)cc(C(=O)O)c1	-5	-1	6	-2	x
CC(=O)c1c(O)cc(O)c(C(C)=O)c1O	x	0	-1	90*	106*
Cc1cccc(OCC(=O)Nc2nc3ccc([N+](=O)[O-])cc3s2)c1C	x	0	2	69*	83*

Compound activity: PubChem, Sanford-Burnham Center for Chemical Genomics
